Reference: PubChem BioAssay (NCI)
Where “and” joins values, the source holds several entries; their conditions need not be identical. Equal entries are not always repeated. This is part of a sample that, as a whole, favours compounds with a hit. Of some 79,000 tested, about 15% had one in any assay. Where a structure was tested more than once in an assay, its records may differ in their call. Calls of active or inactive are those of the source. Cut-off read from the data, not from the text of the source: active = growth inhibition above about 70%; inactive = the rest.

Legend:
[1] = NCI Yeast Anticancer Drug Screen. Data for the wt1 strain (AID 149);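 note: 0% = growth of vehicle-treated wt1 cultures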; settings: S. cerevisiae wt1 strain (SPY 50644) growth inhibition, stronger effect = higher value
Summary of the method: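 wt1 yeast, compound-treated; % growth inhibition vs vehicle control.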

[2] = NCI Yeast Anticancer Drug Screen. Data for the rad50 strain (AID 155);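 note: 0% = growth of vehicle-only cultures of the same strain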; settings: S. cerevisiae rad50 strain growth inhibition, stronger effect = higher value
Summary of the method: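 Genetically altered yeast (DNA repair pathway); compound treatment; growth inhibition vs vehicle ctrl.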

[3] = NCI Yeast Anticancer Drug Screen. Data for the mec2-1 strain (AID 157); settings: S. cerevisiae mec2-1 strain, stronger effect = higher value
Summary of the method: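 Each compound was tested on mec2-1 yeast, a strain altered in DNA damage repair or cell cycle control. Growth inhibition is reported relative to vehicle.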

[4] = NCI Yeast Anticancer Drug Screen. Data for the rad14 strain (AID 159);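 note: 0% = growth of vehicle-treated control cultures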; settings: S. cerevisiae rad14 strain growth inhibition, stronger effect = higher value
Summary of the method: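 Test compounds were applied to a repair-deficient yeast strain. Its growth was then compared with that of cultures given vehicle alone, and inhibition was expressed relative to those controls.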

[5] = NCI Yeast Anticancer Drug Screen. Data for the sgs1 mgt1 strain (AID 161);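 note: 0% = growth of cultures given vehicle only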; settings: S. cerevisiae sgs1 mgt1 strain, stronger effect = higher value
Summary of the method: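 Read-out: growth inhibition vs vehicle controls. Cells: mutant yeast strain deficient in DNA damage repair.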

[6] = NCI Yeast Anticancer Drug Screen. Data for the CLN2oe strain (AID 163);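 note: 0% = growth of vehicle-only control cultures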; settings: S. cerevisiae CLN2oe strain, stronger effect = higher value
Summary of the method: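 First, the altered yeast strain was treated with each compound; second, its growth was measured; finally, inhibition was derived by comparison with vehicle controls.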

[7] = NCI Yeast Anticancer Drug Screen. Data for the cln2 rad14 strain (AID 165);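 note: 0% = growth equal to vehicle treated cultures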; settings: S. cerevisiae cln2 rad14 strain, stronger effect = higher value
Summary of the method: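 Test compounds were added to cln2 rad14 yeast cultures; inhibition of growth was then determined by comparison with vehicle treatment.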

[8] = NCI Yeast Anticancer Drug Screen. Data for the bub3 strain (AID 167); settings: S. cerevisiae bub3 mutant strain, stronger effect = higher value
Summary of the method: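 Yeast carrying a defined mutation is treated with each compound, and growth is compared with that of vehicle-exposed cells to give inhibition.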

[9] = NCI Yeast Anticancer Drug Screen. Data for the wt2 strain (AID 169);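 note: 0% = growth of vehicle-treated yeast cultures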; settings: S. cerevisiae wt2 strain growth inhibition, stronger effect = higher value
Summary of the method: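 The panel's yeast strains carry defined changes in DNA repair or cell cycle genes. Each strain is grown with compound, and growth loss is scored relative to vehicle.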

[10] = NCI Yeast Anticancer Drug Screen. Data for the mlh1 strain (AID 171);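 note: 0% = growth of vehicle-treated control cultures of the same strain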; settings: S. cerevisiae mlh1 strain growth inhibition, stronger effect = higher value
Summary of the method: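 Inhibition values reflect reduced yeast growth in the presence of compound, referenced to vehicle controls, using a strain chosen for its alteration in DNA repair or cell cycle control.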

[11] = NCI Yeast Anticancer Drug Screen. Data for the sgs1 strain (AID 173);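 note: 0% = growth of vehicle-only control cultures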; settings: S. cerevisiae sgs1 mutant, stronger effect = higher value
Summary of the method: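 Vehicle-treated cultures served as reference for growth inhibition of a yeast strain altered in DNA damage repair or cell cycle control after compound exposure.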

[12] = NCI Yeast Anticancer Drug Screen. Data for the mlh1 rad18 strain (AID 175); settings: S. cerevisiae mlh1 rad18 strain growth inhibition, stronger effect = higher value
Summary of the method: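 Inhibition values reflect reduced growth of mutant yeast versus vehicle-treated controls following compound exposure; the mutations affect DNA damage repair.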

[13] = NCI Yeast Anticancer Drug Screen. Data for the rad18 strain (AID 177); settings: S. cerevisiae rad18 mutant growth inhibition, stronger effect = higher value
Summary of the method: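 Steps: expose repair-mutant yeast to compound; measure growth; express as inhibition relative to vehicle control.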

[14] = at 5.0 µM (retest, dose inferred, filed as 0.5)
[15] = at 50.0 µM (retest, dose inferred, filed as 5.0)

Measured: growth inhibition

CN(C)c1ccc(C(c2ccc(Cl)cc2)c2ccc(N(C)C)cc2)cc1
-52% (inactive) and 97% (active): [7]; [14]
active: [1]; at 33.0 µM 73% | [1]; at 100.0 µM 86% | [2]; at 3.7 µM 97% | [2]; [14] 91% and 98% | [2]; at 11.0 µM 96% | [2]; at 33.0 µM 89% | [2]; [15] 94% and 99% | [2]; at 50.0 µM 95.7% and 94.5% | [2]; at 100.0 µM 79% | [3]; at 3.7 µM 98% | [3]; [14] 90% and 99% | [3]; at 11.0 µM 97% | [3]; at 33.0 µM 93% | [3]; [15] 93% and 100% | [3]; at 50.0 µM 95% and 94.3% | [3]; at 100.0 µM 86% | [4]; at 1.2 µM 82% | [4]; at 3.7 µM 98% | [4]; at 11.0 µM 98% | [4]; at 33.0 µM 94% | [4]; at 100.0 µM 84% | [5]; [14] 98% | [5]; [15] 94% and 99% | [5]; at 50.0 µM 94.1% and 95.3% | [6]; at 33.0 µM 87% | [6]; at 100.0 µM 78% | [7]; [15] 74% and 99% | [7]; at 50.0 µM 77.9% and 89.7% | [8]; at 1.2 µM 80% | [8]; at 3.7 µM 98% | [8]; [14] 93% and 99% | [8]; at 11.0 µM 97% | [8]; at 33.0 µM 93% | [8]; [15] 91% and 99% | [8]; at 50.0 µM 94.4% and 91.3% | [8]; at 100.0 µM 80% | [9]; at 33.0 µM 86% | [9]; at 100.0 µM 85% | [10]; at 3.7 µM 87% | [10]; at 11.0 µM 73% | [10]; at 33.0 µM 92% | [10]; at 100.0 µM 86% | [11]; at 3.7 µM 91% | [11]; at 11.0 µM 83% | [11]; at 33.0 µM 93% | [11]; at 100.0 µM 85% | [12]; [14] 96% and 98% | [12]; [15] 90% and 99% | [12]; at 50.0 µM 93.4% and 92.8% | [13]; at 1.2 µM 94% | [13]; at 3.7 µM 98% | [13]; at 11.0 µM 97% | [13]; at 33.0 µM 90% | [13]; at 100.0 µM 83%
inactive: [1]; at 1.2 µM 0% | [1]; at 3.7 µM 53% | [1]; at 11.0 µM 28% | [2]; at 1.2 µM 64% | [3]; at 1.2 µM 31% | [6]; at 1.2 µM -14% | [6]; at 3.7 µM 26% | [6]; at 11.0 µM 26% | [9]; at 1.2 µM -2% | [9]; at 3.7 µM 13% | [9]; at 11.0 µM 17% | [10]; at 1.2 µM 9% | [11]; at 1.2 µM 24%

Nc1c([N+](=O)[O-])cc2c3c(cccc13)CC2
inactive: [1]; at 1.2 µM 6% | [1]; at 3.7 µM 12% | [1]; at 11.0 µM 24% | [1]; at 33.0 µM 25% | [1]; at 100.0 µM 24% | [2]; at 1.2 µM 28% | [2]; at 3.7 µM 67% | [2]; [14] 3% | [3]; at 1.2 µM 4% | [3]; at 3.7 µM 14% | [3]; [14] 2% | [3]; at 11.0 µM 13% | [3]; at 33.0 µM 25% | [3]; [15] 29% | [3]; at 50.0 µM 27.9% | [3]; at 100.0 µM 29% | [4]; at 1.2 µM 11% | [4]; at 3.7 µM 14% | [4]; at 11.0 µM 30% | [4]; at 33.0 µM 39% | [4]; at 100.0 µM 54% | [5]; [14] 16% | [5]; [15] 54% | [5]; at 50.0 µM 52.5% | [6]; at 1.2 µM 8% | [6]; at 3.7 µM 14% | [6]; at 11.0 µM 17% | [6]; at 33.0 µM 20% | [6]; at 100.0 µM 26% | [7]; [14] -16% | [7]; [15] 20% | [7]; at 50.0 µM 21.5% | [8]; at 1.2 µM -4% | [8]; at 3.7 µM 0% | [8]; [14] -20% | [8]; at 11.0 µM 14% | [8]; at 33.0 µM 10% | [8]; [15] 17% | [8]; at 50.0 µM 21.4% | [8]; at 100.0 µM 11% | [9]; at 1.2 µM 3% | [9]; at 3.7 µM 10% | [9]; at 11.0 µM 18% | [9]; at 33.0 µM 25% | [9]; at 100.0 µM 55% | [10]; at 1.2 µM 5% | [10]; at 3.7 µM 14% | [10]; at 11.0 µM 20% | [10]; at 33.0 µM 28% | [10]; at 100.0 µM 53% | [11]; at 1.2 µM 8% | [11]; at 3.7 µM 20% | [11]; at 11.0 µM 33% | [11]; at 33.0 µM 45% | [11]; at 100.0 µM 65% | [12]; [14] 12% | [12]; [15] 65% | [13]; at 1.2 µM 24%
active: [2]; at 11.0 µM 79% | [2]; at 33.0 µM 77% | [2]; [15] 81% | [2]; at 50.0 µM 87.2% | [2]; at 100.0 µM 83% | [12]; at 50.0 µM 77.9% | [13]; at 3.7 µM 71% | [13]; at 11.0 µM 86% | [13]; at 33.0 µM 83% | [13]; at 100.0 µM 86%
